PubChem BioAssay (NCI)
This is part of a sample that, as a whole, favours compounds with a hit. Of some 83,000 tested, about 20% had one in any assay.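 Growth was measured after 48 h exposure to one concentration of compound in 96-well plates. Values under 10 count as active.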 Activity calls are given as the source filed them.

Assays:
Experiment in all cases: NCI-60 one-dose screen, 48 h (100 = growth as untreated, 0 = no growth, -100 = all killed)
[1] = tested on: DU-145 prostate
[2] = tested on: K-562 leukemia; settings: 10 µM unless noted
[3] = tested on: MALME-3M melanoma
[4] = tested on: MDA-MB-231 breast
[5] = tested on: RXF 393 renal
[6] = tested on: SF-268 CNS
[7] = tested on: SF-295 CNS
[8] = tested on: SF-539 CNS
[9] = tested on: UACC-257 melanoma
[10] = tested on: M14 melanoma

Measured: growth

CN1CCN(C(=O)CCN(C(=O)Oc2cc3c(c4ccccc24)[C@H](CCl)CN3C(=O)c2cc3cc(OCCCN4CCC4)ccc3[nH]2)[C@H]2CCSSC2)CC1
active: [1]; 10 µM unless noted -84.3% | [2] -42.9% | [3]; 10 µM unless noted -86.8% | [4]; 10 µM unless noted -89.6% | [5]; 10 µM unless noted -86.7% | [6]; 10 µM unless noted -50.4% | [7]; 10 µM unless noted -71% | [8]; 10 µM unless noted -94% | [9]; 10 µM unless noted -77.9% | [10]; 10 µM unless noted -62.5%

COc1cc(CNC(=O)C[C@H](C)CCC=C(C)C)ccc1OCc1cn(-c2cccc(C(F)(F)F)c2)nn1
inactive: [1]; 10 µM unless noted 101% | [2] 59% | [3]; 10 µM unless noted 80.8% | [4]; 10 µM unless noted 87.2% | [5]; 10 µM unless noted 88.3% | [6]; 10 µM unless noted 83.9% | [7]; 10 µM unless noted 72.9% | [8]; 10 µM unless noted 16.3% | [9]; 10 µM unless noted 104% | [10]; 10 µM unless noted 92.1%

COC(=O)c1cc(C(=O)C(Br)Br)n2c1ccc1c3ccccc3ccc12
inactive: [1]; 10 µM unless noted 52.2% | [2] 52.3% | [3]; 10 µM unless noted 65.6% | [4]; 10 µM unless noted 67.7% | [5]; 10 µM unless noted 141% | [6]; 10 µM unless noted 68% | [7]; 10 µM unless noted 54% | [8]; 10 µM unless noted 54.9% | [9]; 10 µM unless noted 80.1% | [10]; 10 µM unless noted 75.1%

CC/C(=C(\c1ccc(O)cc1)c1ccc(OCCN(C)C(=O)CCOCCNC(=O)c2ccc3c(c2)CN([C@@H]2CCC(=O)NC2=O)C3=O)cc1)c1ccccc1
inactive: [1]; 1 µM 105% | [1]; 10 µM 109% | [3]; 1 µM 78.4% | [3]; 10 µM 52.5% | [4]; 1 µM 33.7% | [4]; 10 µM 21.8% | [5]; 1 µM 102% | [5]; 10 µM 90% | [6]; 1 µM 89.3% | [6]; 10 µM 100% | [7]; 1 µM 96.2% | [7]; 10 µM 93.2% | [8]; 1 µM 94.6% | [8]; 10 µM 88.9% | [9]; 1 µM 101% | [9]; 10 µM 88.3% | [10]; 1 µM 90.5% | [10]; 10 µM 92.8%

N#CC1=C(c2cccs2)Nc2c(c(-c3ccccc3)nn2-c2ccccc2)C12C(=O)Nc1ccc(Br)cc12 (stereo not drawn)
active: [2] 2.75% | [3]; 10 µM unless noted -18.7% | [4]; 10 µM unless noted -34% | [5]; 10 µM unless noted -39.7% | [7]; 10 µM unless noted -37.3% | [8]; 10 µM unless noted -62.4% | [10]; 10 µM unless noted -72.1%
inactive: [1]; 10 µM unless noted 31.5% | [6]; 10 µM unless noted 15.7% | [9]; 10 µM unless noted 35.8%

C/C(=N/O)c1ccc(NC(=O)CSc2nnc(-c3ccc(-c4nc5ccc(Cl)cc5[nH]4)cc3)o2)cc1
active: [1]; 10 µM unless noted -13.6% | [3]; 10 µM unless noted -80.8% | [4]; 10 µM unless noted -96.5% | [5]; 10 µM unless noted -71.5% | [7]; 10 µM unless noted -16.4% | [8]; 10 µM unless noted -100% | [9]; 10 µM unless noted -36.9% | [10]; 10 µM unless noted -62.7%
inactive: [2] 14.9% | [6]; 10 µM unless noted 17.6%

CC1=C(C(=O)Nc2ccccc2)C(c2cccc(Cl)c2Cl)n2c(nc3ccccc32)N1 (stereo not drawn)
inactive: [1]; 10 µM unless noted 71.1% | [2] 26.5% | [3]; 10 µM unless noted 71.4% | [4]; 10 µM unless noted 71.4% | [5]; 10 µM unless noted 34.5% | [6]; 10 µM unless noted 42.5% | [7]; 10 µM unless noted 47.1% | [8]; 10 µM unless noted 71.4% | [9]; 10 µM unless noted 60.8% | [10]; 10 µM unless noted 48.8%

C/C(=N\Nc1ccc(S(N)(=O)=O)cc1)c1cnn(-c2cc(=O)[nH]c3ccc(Br)cc23)c1C
inactive: [1]; 10 µM unless noted 77.9% | [2] 35% | [3]; 10 µM unless noted 21.7% | [4]; 10 µM unless noted 31.4% | [5]; 10 µM unless noted 68.6% | [6]; 10 µM unless noted 57.3% | [7]; 10 µM unless noted 91.9% | [8]; 10 µM unless noted 41.6% | [9]; 10 µM unless noted 66.3% | [10]; 10 µM unless noted 73%

Cc1nn(-c2ccccc2)c2nc(C)n(CC(=O)N/N=C/c3cccc([N+](=O)[O-])c3)c(=O)c12
inactive: [1]; 10 µM unless noted 105% | [2] 91% | [3]; 10 µM unless noted 99% | [4]; 10 µM unless noted 78.5% | [5]; 10 µM unless noted 84.2% | [6]; 10 µM unless noted 96.5% | [7]; 10 µM unless noted 101% | [8]; 10 µM unless noted 95.3% | [9]; 10 µM unless noted 101% | [10]; 10 µM unless noted 107%

Cc1cccc(/C=C/c2ccc(NC(=S)NCCCCN(C)C)cc2)c1
active: [1]; 10 µM unless noted -82.7% | [2] 3.99% | [3]; 10 µM unless noted -96.1% | [4]; 10 µM unless noted -94.4% | [5]; 10 µM unless noted -91.8% | [6]; 10 µM unless noted -52.4% | [7]; 10 µM unless noted -95.6% | [8]; 10 µM unless noted -86.4% | [9]; 10 µM unless noted -65.4% | [10]; 10 µM unless noted -64.4%

Cc1ccc(N=Nc2c(N)nn3c(-c4cc5ccccc5oc4=O)ccnc23)cc1
active: [5]; 10 µM unless noted 7.4% | [8]; 10 µM unless noted -3.24%
inactive: [1]; 10 µM unless noted 43.7% | [2] 40.7% | [3]; 10 µM unless noted 67.1% | [4]; 10 µM unless noted 30.7% | [6]; 10 µM unless noted 56.8% | [7]; 10 µM unless noted 57.4% | [9]; 10 µM unless noted 90.3% | [10]; 10 µM unless noted 46.6%

COc1ccc(-c2nc3ccccc3n2CC(=O)N=Nc2c(O)[nH]c3ccc(Br)cc23)cc1
inactive: [1]; 10 µM unless noted 33.7% | [2] 35.3% | [3]; 10 µM unless noted 79.3% | [4]; 10 µM unless noted 57.5% | [5]; 10 µM unless noted 64.3% | [6]; 10 µM unless noted 96% | [7]; 10 µM unless noted 81.1% | [8]; 10 µM unless noted 87.9% | [9]; 10 µM unless noted 120% | [10]; 10 µM unless noted 77.4%
